This experiment in a line: chemical genetic growth profiling, strain panel (AID 1159580).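 Further: tested at 20 µM; growth read once vehicle control cultures reached saturation at 30 °C; 1 = growth at the plate median or of vehicle wells.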 The settings on record: growth OD.
[1] abbreviates: S. cerevisiae deletion strains, locus YGR078C, strain PAC10, stronger effect = lower value.
[2] abbreviates: S. cerevisiae deletion strains, locus YNL153C, strain GIM3, stronger effect = lower value.
Setting [3] is: S. cerevisiae deletion strains, locus YNL322C, strain KRE1, stronger effect = lower value.
Where [4] appears, read: S. cerevisiae deletion strains, locus YAL013W, strain DEP1, stronger effect = lower value.
[5] abbreviates: S. cerevisiae deletion strains, locus YBR229C, strain ROT2, stronger effect = lower value.
Where [6] appears, read: S. cerevisiae deletion strains, locus YDL101C, strain DUN1, stronger effect = lower value.
[7] abbreviates: S. cerevisiae deletion strains, locus YDL134C, strain PPH21, stronger effect = lower value.
[8] abbreviates: S. cerevisiae deletion strains, locus YDR150W, strain NUM1, stronger effect = lower value.
[9] abbreviates: S. cerevisiae deletion strains, locus YEL061C, strain CIN8, stronger effect = lower value.
The mark [10] stands for this setting: S. cerevisiae deletion strains, locus YHR030C, strain SLT2, stronger effect = lower value.
Setting [11] is: S. cerevisiae deletion strains, locus YHR087W, strain rtc3, stronger effect = lower value.
Where [12] appears, read: S. cerevisiae deletion strains, locus YJR043C, strain POL32, stronger effect = lower value.
The mark [13] stands for this setting: S. cerevisiae deletion strains, locus YJR075W, strain HOC1, stronger effect = lower value.
Where [14] appears, read: S. cerevisiae deletion strains, locus YLR039C, strain RIC1, stronger effect = lower value.
Where [15] appears, read: S. cerevisiae deletion strains, locus YLR058C, strain SHM2 (second series), stronger effect = lower value.
Setting [16] is: S. cerevisiae deletion strains, locus YLR085C, strain ARP6, stronger effect = lower value.
Setting [17] is: S. cerevisiae deletion strains, locus YLR262C, strain YPT6, stronger effect = lower value.
The mark [18] stands for this setting: S. cerevisiae deletion strains, locus YML094W, strain GIM5, stronger effect = lower value.
Setting [19] is: S. cerevisiae deletion strains, locus YMR219W, strain ESC1, stronger effect = lower value.
Setting [20] is: S. cerevisiae deletion strains, locus YMR263W, strain SAP30, stronger effect = lower value.
Setting [21] is: S. cerevisiae deletion strains, locus YMR307W, strain GAS1, stronger effect = lower value.
The mark [22] stands for this setting: S. cerevisiae deletion strains, locus YNL298W, strain CLA4 (second series), stronger effect = lower value.
Setting [23] is: S. cerevisiae deletion strains, locus YNR030W, strain Alg12, stronger effect = lower value.
Where [24] appears, read: S. cerevisiae deletion strains, locus YOL006C, strain TOP1, stronger effect = lower value.
The mark [25] stands for this setting: S. cerevisiae deletion strains, locus YPL055C, strain LGE1, stronger effect = lower value.
The mark [26] stands for this setting: S. cerevisiae deletion strains, locus YPL241C, strain CIN2, stronger effect = lower value.
Setting [27] is: S. cerevisiae deletion strains, locus YPR135W, strain CTF4, stronger effect = lower value.

Structures are written as SMILES. Hit rate of the full screen: of about 5,500 compounds, about 2,000 (36%) were called active. Another 18% or so got no clear call; they are omitted. The list shows a part of the results. Unmarked numbers belong to inactive results. No stated cut-off is given here; in the data, active means normalized growth mostly below about 0.91 (no sharp cut-off); inconclusive means no clear call, values can overlap the other calls; inactive means mostly above about 0.92.

As for `O=C(Cc1ccc(Cl)c(Cl)c1)OCCN1CCCC1`, the normalized growth is 1.02 (S. cerevisiae deletion strains, locus YAL040C, strain CLN3, stronger effect = lower value); 1.02 (S. cerevisiae deletion strains, locus YDR363W, strain ESC2, stronger effect = lower value); 0.997 (S. cerevisiae deletion strains, locus YER002W, strain NOP16, stronger effect = lower value); 0.994 under setting [1]; 0.999 under setting [2]; 1.02 (S. cerevisiae deletion strains, locus YNL175C, strain NOP13, stronger effect = lower value). Also, the normalized growth is, setting by setting: (S. cerevisiae deletion strains, locus YNL197C, strain WHI3, stronger effect = lower value) 1; (S. cerevisiae deletion strains, locus YNL224C, strain SQS1, stronger effect = lower value) 1.01; under setting [3], 0.99; (S. cerevisiae deletion strains, locus YOR083W, strain WHI5 (second series), stronger effect = lower value) 1.03.

In the case of `Cc1ccc(=O)n(Cc2ccc(Cl)c(Cl)c2)n1`, the normalized growth is 0.989 under setting [4]; 1.01 under setting [5]; 0.958 under setting [6]; 0.989 under setting [7]; 0.968 under setting [8]; 1 under setting [9]. Moreover, the normalized growth under setting [1] was 0.977; the normalized growth under setting [10] was 0.892; the normalized growth under setting [11] was 1.01; the normalized growth under setting [12] is 0.966; the normalized growth under setting [13] is 0.986; the normalized growth (S. cerevisiae deletion strains, locus YKL190W, strain CNB1, stronger effect = lower value) is 0.988. In addition, the normalized growth is 0.921 under setting [14]; 0.986 under setting [15]; 0.938 under setting [16]; 0.913 under setting [17]; 0.974 under setting [18]; 0.992 under setting [19]. Besides, the normalized growth is, setting by setting: under setting [20], 0.99; under setting [21], 1.06; under setting [2], 0.949; under setting [22], 0.954; under setting [3], 0.988; under setting [23], 0.988. For the same compound, the normalized growth is 0.899 under setting [24], 1.03 under setting [25], 0.985 under setting [26] and 0.918 under setting [27].

For `O=C1CCCN1c1ccc(Cl)c(Cl)c1`, the normalized growth was 0.987 under setting [4]; 0.977 under setting [5]; 0.939 under setting [6]; 0.969 under setting [7]; 0.968 under setting [8]; 0.933 under setting [9]. Besides, the normalized growth under setting [1] was 0.976; the normalized growth under setting [10] is 0.8; the normalized growth under setting [11] was 0.989; the normalized growth under setting [12] was 0.97; the normalized growth under setting [13] was 0.983; the normalized growth under setting [14] is 0.916. Further, the normalized growth runs as follows: under setting [15], 0.988; under setting [16], 0.894; under setting [17], 0.949; under setting [18], 0.853 (active); under setting [19], 0.988; under setting [20], 0.984. Besides, the normalized growth runs as follows: under setting [21], 0.9; (S. cerevisiae deletion strains, locus YNL128W, strain TEP1, stronger effect = lower value) 0.94; under setting [2], 0.95; under setting [22], 0.911; under setting [3], 0.974; under setting [23], 0.96. Also, the normalized growth runs as follows: under setting [24], 0.748; under setting [25], 0.889; under setting [26], 0.847 (active); under setting [27], 0.913; (S. cerevisiae strains, strain wild type, stronger effect = lower value) 0.978.
